Laboratory results: PubChem BioAssay (NCATS)
Where “and” joins values, the source holds several entries; their conditions need not be identical. Identical values can stand only once. Results filed as inconclusive are left out. Calls of active or inactive are those of the source. Unless noted, the call rests on the fitted dose curve; in most records, active means well fitted curve in the direction sought with a large enough effect; inconclusive means small, poorly fitted or top-dose-only effect, or another doubt; inactive means no such curve, though single readings can be large; an effect the other way counts as inactive or inconclusive.

Assays:
[1] = target: Cellular tumor antigen p53 (Homo sapiens) (UniProt P04637); experiment: Primary qHTS for small molecule compounds that upregulate eGFP-tagged delta133p53alpha (in N-terminal) cells. (AID 2060322); settings: NCI-H358 eGFP-delta133p53alpha fluorescence, 24 h; activation: stronger effect = higher value; further: nearly all actives have a fitted effect of over 75% in size; further: potency means the concentration at half of the fitted maximal effect;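 on activation: series mostly up to about 56 µM; 0% = DMSO vehicle and 100% = reference activator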
Chain of Cellular tumor antigen p53 (Homo sapiens) (P04637 whole entry, looked up): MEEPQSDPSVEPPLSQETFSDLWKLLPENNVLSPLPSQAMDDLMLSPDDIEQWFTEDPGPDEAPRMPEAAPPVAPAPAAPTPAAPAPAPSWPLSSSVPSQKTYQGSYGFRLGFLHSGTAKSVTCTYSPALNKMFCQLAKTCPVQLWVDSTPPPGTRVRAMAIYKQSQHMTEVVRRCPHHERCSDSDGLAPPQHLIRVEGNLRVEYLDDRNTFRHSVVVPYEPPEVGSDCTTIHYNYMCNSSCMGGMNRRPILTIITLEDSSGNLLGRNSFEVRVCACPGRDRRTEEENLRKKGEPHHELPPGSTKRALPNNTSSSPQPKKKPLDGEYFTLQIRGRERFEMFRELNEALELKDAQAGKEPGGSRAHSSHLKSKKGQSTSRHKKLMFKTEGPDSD
How it was run: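 NCI-H358 cells pre-induced 24 h with 10 ng/ml doxycycline to express N-terminal eGFP-delta133p53alpha, then dosed 24 h at 37C without doxycycline; fixed, Hoechst-stained, GFP intensity by laser scanning cytometry, normalized to DMSO (0%) and 57.5 uM 5-azacytidine (100%).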

[2] = target: Cellular tumor antigen p53 (Homo sapiens) (UniProt P04637); experiment: Primary qHTS for small molecule compounds that upregulate eGFP-tagged delta133p53alpha (in C-terminal) cells. (AID 2060324);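 further: 0% = DMSO wells and 100% = 57.5 µM 5-azacytidine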
How it was run: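 NCI-H358 cells with doxycycline-inducible D133p53a-eGFP (C-terminal tag), pre-induced 24 h with 100 ng/ml doxycycline, plated 800/well in doxycycline-free medium and treated 24 h at 37 °C with compound titrations. Cells were then fixed and Hoechst-stained, and GFP intensity was read by laser scanning cytometry.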

[3] = target: Aldehyde dehydrogenase, mitochondrial (Homo sapiens) (UniProt P05091); experiment: qHTS for Inhibitors of the Aldehyde Dehydrogenase Family (ALDH2) Validation screens (AID 2061302; active means well fitted inhibition curve with a large enough effect; title and protocol of this record describe different tests; further: potency means the concentration at half of the fitted maximal effect)
[4] = target: Aldehyde dehydrogenase, mitochondrial (Homo sapiens) (UniProt P05091); experiment: qHTS for Inhibitors of the Aldehyde Dehydrogenase Family (ALDH2) Confirmatory screens (AID 2061303; active means well fitted inhibition curve with a large enough effect; title and protocol of this record describe different tests; further: nearly all actives have a fitted effect of over 45% in size; further: potency means the concentration at half of the fitted maximal effect)
[5] = target: Retinaldehyde dehydrogenase 3 (Homo sapiens) (UniProt P47895); experiment: qHTS for Inhibitors of the Aldehyde Dehydrogenase Family (ALDH1A3) Confirmatory screens (AID 2061311); further: nearly all actives have a fitted effect of over 60% in size; further: potency means the concentration at half of the fitted maximal effect
[6] = target: Retinal dehydrogenase 2 (Homo sapiens) (UniProt O94788); experiment: qHTS for Inhibitors of the Aldehyde Dehydrogenase Family (ALDH1A2) Confirmation screens (AID 2061314); further: nearly all actives have a fitted effect of over 65% in size; further: potency means the concentration at half of the fitted maximal effect
[7] = BET inhibitor-based combinations targeting novel dependencies in MECOM-rearranged (r) AML: SET-2 cell line (AID 2202231); settings: SET-2 AML cells viability, CellTiter-Glo luminescence, 48 h; viability: stronger effect = lower value, concentration not given here; further: nearly all actives have a fitted effect of over 35% in size; further: potency means the concentration at half of the fitted maximal effect;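 on viability: plate controls were DMSO treated cells for no effect and wells without cells for full effect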
How it was run: (§1)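 Viability of cells (500 per well) is scored by luminescent CellTiter-Glo at 48 hr post-dosing. Eleven-point titrations are normalized to DMSO and empty controls and reduced to AUC values.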

[8] = BET inhibitor-based combinations targeting novel dependencies in MECOM-rearranged (r) AML: OCI-AML3 cell line (AID 2202232); settings: Potency: OCI-AML3 viability; further: nearly all actives have a fitted effect of over 35% in size; further: potency means the concentration at half of the fitted maximal effect
How it was run: as §1

[9] = BET inhibitor-based combinations targeting novel dependencies in MECOM-rearranged (r) AML: MV-4-11 cell line (AID 2202233); further: nearly all actives have a fitted effect of over 45% in size; further: potency means the concentration at half of the fitted maximal effect
How it was run: (§2)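 Using pin-tool transfer, drugs were added in 11 doses to cells (500/well), incubated 48 hr, and assessed with CellTiter-Glo. Z-AUC is a mean-centring transformation applied separately to each screened line.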

[10] = BET inhibitor-based combinations targeting novel dependencies in MECOM-rearranged (r) AML: UCSD-AML1 cell line (AID 2202235); further: nearly all actives have a fitted effect of over 40% in size; further: potency means the concentration at half of the fitted maximal effect
How it was run: as §2

[11] = BET inhibitor-based combinations targeting novel dependencies in MECOM-rearranged (r) AML: AML-191 cell line (AID 2202236; further: nearly all actives have a fitted effect of over 35% in size; further: potency means the concentration at half of the fitted maximal effect)
How it was run: as §1

[12] = BET inhibitor-based combinations targeting novel dependencies in MECOM-rearranged (r) AML: AML-194 cell line (AID 2202237; further: nearly all actives have a fitted effect of over 40% in size; further: potency means the concentration at half of the fitted maximal effect)
How it was run: as §1

[13] = qHTS for Inhibitors of the Aldehyde Dehydrogenase Family (ALDH1A2, ALDH1A3, ALDH2, ALDH3A1) (AID 2061307); further: nearly all actives have a fitted effect of over 50% in size
[14] = target: Aldehyde dehydrogenase, mitochondrial (Homo sapiens) (UniProt P05091); experiment: qHTS for Inhibitors of the Aldehyde Dehydrogenase Family (ALDH2) Primary screen (AID 2061308);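 further: plate controls were vehicle for no effect and reference inhibitor for full effect; nearly all actives have a fitted effect of over 55% in size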
[15] = target: Retinaldehyde dehydrogenase 3 (Homo sapiens) (UniProt P47895); experiment: qHTS for Inhibitors of the Aldehyde Dehydrogenase Family (ALDH1A3) Validation screen (AID 2061312); further: nearly all actives have a fitted effect of over 45% in size; further: potency means the concentration at half of the fitted maximal effect
[16] = target: Retinaldehyde dehydrogenase 3 (Homo sapiens) (UniProt P47895); experiment: qHTS for Inhibitors of the Aldehyde Dehydrogenase Family (ALDH1A3) Primary screen (AID 2061315);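 further: plate controls were DMSO vehicle for no effect and reference inhibitor for full effect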
[17] = target: Aldehyde dehydrogenase 1A1 (Homo sapiens) (UniProt P00352); experiment: qHTS for Inhibitors of the Aldehyde Dehydrogenase Family (ALDH1A1) Confirmatory screens (AID 2061316); further: nearly all actives have a fitted effect of over 65% in size; further: potency means the concentration at half of the fitted maximal effect
[18] = BET inhibitor-based combinations targeting novel dependencies in MECOM-rearranged (r) AML: HNT-34 cell line (AID 2202234); further: nearly all actives have a fitted effect of over 35% in size; further: potency means the concentration at half of the fitted maximal effect
How it was run: as §2

CCOC(=O)N1CCN(/[N+]([O-])=N/Oc2ccc([N+](=O)[O-])cc2[N+](=O)[O-])CC1
active: Potency [1] 4780 nM | Potency [5] 14200 nM | Potency [6] 2250 nM | Potency [7] 4680 nM | Potency [8] 2950 nM | Potency [9] 1860 nM | Potency [10] 2950 nM | Potency [11] 2090 nM | Potency [12] 2950 nM
inactive: Potency [2] | Potency [3] | Potency [4]

COc1cc2c(CCNC(C)=O)c[nH]c2cc1Cl
inactive: activation [1] -18.2% | Potency [2] | Potency [3] | Potency [13] | Potency [5] | Potency [6]

Fc1ccc2[nH]c(CN3CCN(c4ccccn4)CC3)cc2c1
inactive: activation [1] -0.955% | Potency [2] | Potency [3] | Potency [14] | Potency [15] | Potency [16]

CNC(=O)Oc1ccc2c(c1)[C@]1(C)CCN(C)[C@@H]1N2C
active: Potency [13] 8960 nM
inactive: activation [1] -31.1% and -29.5% and 2.6% | Potency [2] | Potency [3] | Potency [15]

CN1CCC[C@@H]1Cc1c[nH]c2ccc(CCS(=O)(=O)c3ccccc3)cc12
inactive: activation [1] 8.47% and -10.4% and 2.33% | Potency [2] | Potency [3] | Potency [14] | Potency [15]

O=Nc1ccc2oc(=O)ccc2c1
active: Potency [3] 1120 nM | Potency [4] 1270 nM | Potency [5] 283 nM | Potency [17] 283 nM
inactive: activation [1] -33.9% | Potency [2]

CC(C(O)c1ccc(O)cc1)N1CCC(Cc2ccccc2)CC1 (stereo not given)
inactive: activation [1] -5.02% and -1% and -19.5% | Potency [2] | Potency [3] | Potency [14] | Potency [15] | Potency [16]

N=C(N)c1ccc(N)cc1
inactive: activation [1] -28.3% | Potency [2] | Potency [3] | Potency [4] | Potency [13] | Potency [6]

Cc1[nH]c(=O)c(C#N)cc1-c1ccncc1
inactive: activation [1] 7.4% and -9.21% and 7.59% | Potency [2] | Potency [3] | Potency [4] | Potency [5] | Potency [6] | viability [7] 118% | Potency [8] | Potency [9] | Potency [10] | Potency [12]

O=C(O)CCc1nc(-c2ccccc2)c(-c2ccccc2)o1
inactive: activation [1] -3.34% and -25.4% | Potency [2] | Potency [3] | Potency [14] | Potency [15] | Potency [16]

CCN(CC)CCNC(=O)c1cc(Cl)c(N)cc1OC
inactive: activation [1] -1.69% and -0.477% and 10.5% | Potency [2] | Potency [3] | Potency [14] | Potency [15] | Potency [16]

CCCCN(CC)c1nc(C)nc2c1c(C)cn2-c1c(C)cc(C)cc1C
inactive: activation [1] 34.4% and -11% | Potency [2] | Potency [3] | Potency [13] | Potency [14] | Potency [16]
active: Potency [15] 1.26 µM and 12.6 µM

CC1CN(S(=O)(=O)c2cccc3cnccc23)CCN1 (stereo not given)
inactive: activation [1] -66.5% | Potency [2] | Potency [3] | Potency [4] | Potency [13] | Potency [5] | Potency [6] | Potency [17]

CS(=O)(=O)c1ccc(-n2nc(C(F)(F)F)cc2-c2ccc(F)cc2)cc1
inactive: activation [1] -27.4% and -11.6% | Potency [2] | Potency [3] | Potency [14] | Potency [15] | Potency [16]

O=c1c(O)c(-c2cc(O)c(O)c(O)c2)oc2cc(O)cc(O)c12
active: Potency [5] 5650 nM
inactive: activation [1] -9.12% and -2.85% | Potency [2] | Potency [3] | Potency [13] | Potency [6] | Potency [8] | Potency [18] | Potency [10] | Potency [11] | Potency [12]

O=C(O)/C(=C/c1c(C(=O)O)[nH]c2cc(Cl)cc(Cl)c12)c1ccccc1
inactive: activation [1] 12.5% | Potency [2] | Potency [3] | Potency [5] | Potency [15]
active: Potency [13] 11300 nM

CN(C)C(=O)/N=N/C(=O)N(C)C
inactive: activation [1] -3.88% | Potency [2] | Potency [3] | Potency [13]
active: Potency [6] 12700 nM

COc1ccc(/C=C/c2nc(NCCCN(C)C)c3ccccc3n2)cc1
inactive: activation [1] -29.6% | Potency [2] | Potency [3] | Potency [13]

CC[C@]1(O)CC2CN(CCc3c([nH]c4ccccc34)[C@@](C(=O)OC)(c3cc4c(cc3OC)N(C)[C@H]3[C@@](O)(C(=O)OC)[C@H](OC(C)=O)[C@]5(CC)C=CCN6CC[C@]43[C@@H]65)C2)C1 (stereo not given in full)
active: Potency [7] 742 nM | Potency [8] 296 nM | Potency [9] 263 nM | Potency [18] 209 nM | Potency [10] 263 nM | Potency [11] 296 nM | Potency [12] 296 nM
inactive: activation [1] 4.91% | Potency [2] | Potency [3] | Potency [14] | Potency [15] | Potency [16]
